ChEMBL document CHEMBL1961873, “Compounds: GSK PKIS; Assays: Nanosyn kinase panel” (2012)

Legend:
[1] = target: Ribosomal protein S6 kinase alpha-6 (Homo sapiens) (UniProt Q9UK32); conditions: at 1 µM;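 also: each value is a mean inhibition of RSK4 from a GSK PKIS panel screen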
[2] = target: T1, Serine/threonine-protein kinase Sgk1 (Homo sapiens) (UniProt O00141); conditions: at 0.1 µM
T1 sequence (whole entry): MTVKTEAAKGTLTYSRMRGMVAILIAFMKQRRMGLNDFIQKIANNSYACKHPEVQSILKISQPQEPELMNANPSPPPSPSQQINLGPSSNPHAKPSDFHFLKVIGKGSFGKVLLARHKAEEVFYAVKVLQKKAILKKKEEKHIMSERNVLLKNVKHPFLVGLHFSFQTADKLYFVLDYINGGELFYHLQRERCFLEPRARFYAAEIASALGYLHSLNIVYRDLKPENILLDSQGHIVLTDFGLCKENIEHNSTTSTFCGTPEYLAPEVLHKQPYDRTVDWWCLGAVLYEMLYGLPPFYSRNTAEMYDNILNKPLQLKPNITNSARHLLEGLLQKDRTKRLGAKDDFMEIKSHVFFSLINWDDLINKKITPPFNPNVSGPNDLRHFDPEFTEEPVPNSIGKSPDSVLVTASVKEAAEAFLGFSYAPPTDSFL

[3] = target: T1, Serine/threonine-protein kinase Sgk1 (Homo sapiens); conditions: at 1 µM
[4] = target: T2, Serine/threonine-protein kinase Sgk2 (Homo sapiens) (UniProt Q9HBY8); conditions: at 0.1 µM
T2 sequence (whole entry): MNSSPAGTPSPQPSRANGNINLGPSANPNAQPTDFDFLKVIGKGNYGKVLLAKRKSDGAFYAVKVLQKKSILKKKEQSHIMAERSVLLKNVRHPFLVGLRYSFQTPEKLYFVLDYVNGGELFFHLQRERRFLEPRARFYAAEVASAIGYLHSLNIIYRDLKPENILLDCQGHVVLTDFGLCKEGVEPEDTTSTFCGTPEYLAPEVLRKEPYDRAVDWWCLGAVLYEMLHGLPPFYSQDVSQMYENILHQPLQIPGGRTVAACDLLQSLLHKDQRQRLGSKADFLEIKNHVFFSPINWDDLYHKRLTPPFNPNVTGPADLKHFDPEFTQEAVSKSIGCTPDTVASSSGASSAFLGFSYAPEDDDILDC

[5] = target: T2, Serine/threonine-protein kinase Sgk2 (Homo sapiens); conditions: at 1 µM
[6] = target: T3, Serine/threonine-protein kinase Sgk3 (Homo sapiens) (UniProt Q96BR1); conditions: at 0.1 µM
T3 sequence (whole entry): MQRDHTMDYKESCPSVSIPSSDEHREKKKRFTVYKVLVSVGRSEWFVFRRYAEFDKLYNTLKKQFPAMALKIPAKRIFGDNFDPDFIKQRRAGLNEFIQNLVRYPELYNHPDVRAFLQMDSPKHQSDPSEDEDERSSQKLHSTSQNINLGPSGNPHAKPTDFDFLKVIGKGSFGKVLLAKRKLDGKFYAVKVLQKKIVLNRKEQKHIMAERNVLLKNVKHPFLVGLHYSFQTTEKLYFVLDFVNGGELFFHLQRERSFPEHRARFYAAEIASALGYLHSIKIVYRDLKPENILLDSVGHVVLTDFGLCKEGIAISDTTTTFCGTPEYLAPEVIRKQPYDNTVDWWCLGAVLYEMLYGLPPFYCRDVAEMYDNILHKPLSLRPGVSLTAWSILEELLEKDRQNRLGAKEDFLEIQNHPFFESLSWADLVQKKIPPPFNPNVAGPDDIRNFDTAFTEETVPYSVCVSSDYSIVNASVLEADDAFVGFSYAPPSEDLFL

[7] = target: T3, Serine/threonine-protein kinase Sgk3 (Homo sapiens); conditions: at 1 µM
[8] = target: 5'-AMP-activated protein kinase catalytic subunit alpha-1 (Homo sapiens) (UniProt Q13131); conditions: at 0.1 µM
5'-AMP-activated protein kinase catalytic subunit alpha-1 (Homo sapiens), sequence (Q13131 whole entry, looked up): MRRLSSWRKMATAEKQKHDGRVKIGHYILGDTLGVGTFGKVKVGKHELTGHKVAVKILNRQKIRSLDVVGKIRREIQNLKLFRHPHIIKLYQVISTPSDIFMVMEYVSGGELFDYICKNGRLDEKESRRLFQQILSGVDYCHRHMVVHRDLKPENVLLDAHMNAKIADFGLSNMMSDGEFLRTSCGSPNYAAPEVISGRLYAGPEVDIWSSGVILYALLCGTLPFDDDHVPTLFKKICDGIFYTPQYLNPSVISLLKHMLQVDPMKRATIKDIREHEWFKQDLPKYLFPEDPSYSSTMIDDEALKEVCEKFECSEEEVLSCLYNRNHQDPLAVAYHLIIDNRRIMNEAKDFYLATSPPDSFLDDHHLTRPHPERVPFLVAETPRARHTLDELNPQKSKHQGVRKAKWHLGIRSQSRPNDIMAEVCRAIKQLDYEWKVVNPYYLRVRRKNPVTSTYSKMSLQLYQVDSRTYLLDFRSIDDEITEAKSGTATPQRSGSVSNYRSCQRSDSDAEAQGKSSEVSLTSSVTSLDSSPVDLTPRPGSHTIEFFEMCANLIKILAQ

[9] = target: 5'-AMP-activated protein kinase catalytic subunit alpha-1 (Homo sapiens) (UniProt Q13131); conditions: at 1 µM
[10] = target: 5'-AMP-activated protein kinase catalytic subunit alpha-2 (Homo sapiens) (UniProt P54646); conditions: at 0.1 µM
5'-AMP-activated protein kinase catalytic subunit alpha-2 (Homo sapiens), sequence (P54646 whole entry, looked up): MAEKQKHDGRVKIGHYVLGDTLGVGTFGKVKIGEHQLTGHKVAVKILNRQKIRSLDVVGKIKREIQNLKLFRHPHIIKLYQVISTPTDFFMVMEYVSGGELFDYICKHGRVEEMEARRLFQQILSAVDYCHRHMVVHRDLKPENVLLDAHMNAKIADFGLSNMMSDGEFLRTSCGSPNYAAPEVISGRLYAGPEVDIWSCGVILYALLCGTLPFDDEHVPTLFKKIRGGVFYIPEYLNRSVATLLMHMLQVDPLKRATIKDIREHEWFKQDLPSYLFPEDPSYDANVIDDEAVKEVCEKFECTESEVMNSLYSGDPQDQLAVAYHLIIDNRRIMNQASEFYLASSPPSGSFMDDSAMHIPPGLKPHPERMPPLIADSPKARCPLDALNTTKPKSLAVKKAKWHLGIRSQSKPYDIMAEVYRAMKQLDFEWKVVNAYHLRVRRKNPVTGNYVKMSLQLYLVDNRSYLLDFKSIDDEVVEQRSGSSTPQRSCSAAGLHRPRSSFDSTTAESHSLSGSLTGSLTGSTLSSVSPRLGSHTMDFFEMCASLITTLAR

[11] = target: 5'-AMP-activated protein kinase catalytic subunit alpha-2 (Homo sapiens) (UniProt P54646); conditions: at 1 µM
[12] = target: T4, NUAK family SNF1-like kinase 1 (Homo sapiens) (UniProt O60285); conditions: at 0.1 µM
T4 sequence (whole entry): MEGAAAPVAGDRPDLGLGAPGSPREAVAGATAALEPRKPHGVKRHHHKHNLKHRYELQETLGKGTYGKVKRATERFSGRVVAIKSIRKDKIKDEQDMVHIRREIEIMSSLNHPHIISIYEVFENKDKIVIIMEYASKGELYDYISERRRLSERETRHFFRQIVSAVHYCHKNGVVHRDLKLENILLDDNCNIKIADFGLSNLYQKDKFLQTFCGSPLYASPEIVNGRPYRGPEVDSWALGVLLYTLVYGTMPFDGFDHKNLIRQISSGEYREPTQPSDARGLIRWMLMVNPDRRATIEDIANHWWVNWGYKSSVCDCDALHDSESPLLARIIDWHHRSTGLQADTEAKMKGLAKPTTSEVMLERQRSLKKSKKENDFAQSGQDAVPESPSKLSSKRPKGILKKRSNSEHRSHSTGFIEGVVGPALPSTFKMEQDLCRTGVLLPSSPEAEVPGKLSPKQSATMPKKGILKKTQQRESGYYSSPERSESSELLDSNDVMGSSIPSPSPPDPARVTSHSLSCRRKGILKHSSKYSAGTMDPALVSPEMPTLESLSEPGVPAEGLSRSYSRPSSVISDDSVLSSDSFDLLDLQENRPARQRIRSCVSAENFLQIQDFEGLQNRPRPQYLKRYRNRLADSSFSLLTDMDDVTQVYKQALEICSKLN

[13] = target: T4, NUAK family SNF1-like kinase 1 (Homo sapiens); conditions: at 1 µM
[14] = target: T5, Serine/threonine-protein kinase BRSK1 (Homo sapiens) (UniProt Q8TDC3); conditions: at 0.1 µM
T5 sequence (whole entry): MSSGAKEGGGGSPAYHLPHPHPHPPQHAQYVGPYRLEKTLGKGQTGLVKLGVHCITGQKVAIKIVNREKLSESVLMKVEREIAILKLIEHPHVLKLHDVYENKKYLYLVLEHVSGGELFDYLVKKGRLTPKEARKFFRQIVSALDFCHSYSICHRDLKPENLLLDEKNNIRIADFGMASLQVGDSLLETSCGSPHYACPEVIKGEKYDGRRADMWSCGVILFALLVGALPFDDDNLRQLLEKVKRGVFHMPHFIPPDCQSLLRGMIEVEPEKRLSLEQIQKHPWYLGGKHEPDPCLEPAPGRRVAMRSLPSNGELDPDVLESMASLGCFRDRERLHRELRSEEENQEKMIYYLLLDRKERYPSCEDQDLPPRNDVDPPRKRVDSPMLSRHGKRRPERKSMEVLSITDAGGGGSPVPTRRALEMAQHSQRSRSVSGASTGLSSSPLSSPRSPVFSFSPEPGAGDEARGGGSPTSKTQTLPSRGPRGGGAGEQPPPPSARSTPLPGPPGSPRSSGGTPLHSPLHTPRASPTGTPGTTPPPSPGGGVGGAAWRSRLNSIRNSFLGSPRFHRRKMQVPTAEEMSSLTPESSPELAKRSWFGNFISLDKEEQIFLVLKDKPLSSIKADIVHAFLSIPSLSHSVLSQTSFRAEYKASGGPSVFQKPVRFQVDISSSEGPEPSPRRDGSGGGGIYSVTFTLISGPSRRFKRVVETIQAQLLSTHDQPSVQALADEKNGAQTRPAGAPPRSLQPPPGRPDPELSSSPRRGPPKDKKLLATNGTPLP

[15] = target: T5, Serine/threonine-protein kinase BRSK1 (Homo sapiens); conditions: at 1 µM
[16] = target: T6, Serine/threonine-protein kinase BRSK2 (Homo sapiens) (UniProt Q8IWQ3); conditions: at 0.1 µM
T6 sequence (whole entry): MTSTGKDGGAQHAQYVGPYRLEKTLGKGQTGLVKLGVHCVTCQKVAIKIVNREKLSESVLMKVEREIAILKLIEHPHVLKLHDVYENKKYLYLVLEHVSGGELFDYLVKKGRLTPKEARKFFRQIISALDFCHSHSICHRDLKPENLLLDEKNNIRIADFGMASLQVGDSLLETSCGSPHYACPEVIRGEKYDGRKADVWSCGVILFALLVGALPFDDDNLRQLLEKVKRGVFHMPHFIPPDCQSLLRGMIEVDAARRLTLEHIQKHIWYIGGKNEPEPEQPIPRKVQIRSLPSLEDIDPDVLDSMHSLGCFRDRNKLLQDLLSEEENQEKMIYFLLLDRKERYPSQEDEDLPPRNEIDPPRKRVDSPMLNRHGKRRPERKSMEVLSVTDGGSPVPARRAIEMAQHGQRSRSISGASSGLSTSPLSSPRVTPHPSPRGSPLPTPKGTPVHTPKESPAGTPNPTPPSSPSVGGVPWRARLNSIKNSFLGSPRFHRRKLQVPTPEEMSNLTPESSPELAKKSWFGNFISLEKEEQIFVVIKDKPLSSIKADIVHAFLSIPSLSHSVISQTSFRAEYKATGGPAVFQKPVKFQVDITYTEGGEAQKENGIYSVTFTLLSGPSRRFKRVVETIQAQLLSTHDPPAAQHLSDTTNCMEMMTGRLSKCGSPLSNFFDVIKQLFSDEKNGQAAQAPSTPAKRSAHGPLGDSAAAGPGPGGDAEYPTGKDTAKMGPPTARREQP

[17] = target: T6, Serine/threonine-protein kinase BRSK2 (Homo sapiens); conditions: at 1 µM
[18] = target: Calcium/calmodulin-dependent protein kinase type 1D (Homo sapiens) (UniProt Q8IU85); conditions: at 0.1 µM
Calcium/calmodulin-dependent protein kinase type 1D (Homo sapiens), sequence (Q8IU85 whole entry, looked up): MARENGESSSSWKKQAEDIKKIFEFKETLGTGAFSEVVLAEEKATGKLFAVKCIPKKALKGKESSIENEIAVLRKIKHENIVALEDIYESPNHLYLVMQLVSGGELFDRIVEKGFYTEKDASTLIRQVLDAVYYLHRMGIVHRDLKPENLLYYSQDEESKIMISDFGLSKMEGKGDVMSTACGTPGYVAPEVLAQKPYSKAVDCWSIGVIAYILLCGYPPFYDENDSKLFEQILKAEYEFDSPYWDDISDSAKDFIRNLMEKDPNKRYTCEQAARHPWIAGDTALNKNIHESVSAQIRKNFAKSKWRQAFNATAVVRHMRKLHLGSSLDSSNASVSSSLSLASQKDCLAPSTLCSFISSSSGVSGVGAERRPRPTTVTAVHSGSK

[19] = target: Calcium/calmodulin-dependent protein kinase type 1D (Homo sapiens) (UniProt Q8IU85); conditions: at 1 µM
[20] = target: Calcium/calmodulin-dependent protein kinase type II subunit alpha (Homo sapiens) (UniProt Q9UQM7); conditions: at 0.1 µM;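 also: reported values are averages (mean inhibition of CAMK2A)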
Calcium/calmodulin-dependent protein kinase type II subunit alpha (Homo sapiens), sequence (Q9UQM7 whole entry): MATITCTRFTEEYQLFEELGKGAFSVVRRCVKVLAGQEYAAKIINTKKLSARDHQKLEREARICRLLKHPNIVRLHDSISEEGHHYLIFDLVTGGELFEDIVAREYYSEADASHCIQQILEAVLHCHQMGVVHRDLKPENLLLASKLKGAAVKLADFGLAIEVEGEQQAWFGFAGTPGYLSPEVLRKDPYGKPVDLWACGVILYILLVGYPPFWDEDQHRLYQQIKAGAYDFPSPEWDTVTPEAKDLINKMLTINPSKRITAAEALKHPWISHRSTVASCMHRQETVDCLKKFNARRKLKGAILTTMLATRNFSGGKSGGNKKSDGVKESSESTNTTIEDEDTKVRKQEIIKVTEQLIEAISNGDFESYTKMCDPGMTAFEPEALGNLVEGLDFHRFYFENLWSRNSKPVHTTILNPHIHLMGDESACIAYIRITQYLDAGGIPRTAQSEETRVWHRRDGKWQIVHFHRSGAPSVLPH

Ribosomal protein S6 kinase alpha-6 (Homo sapiens), sequence (Q9UK32 whole entry): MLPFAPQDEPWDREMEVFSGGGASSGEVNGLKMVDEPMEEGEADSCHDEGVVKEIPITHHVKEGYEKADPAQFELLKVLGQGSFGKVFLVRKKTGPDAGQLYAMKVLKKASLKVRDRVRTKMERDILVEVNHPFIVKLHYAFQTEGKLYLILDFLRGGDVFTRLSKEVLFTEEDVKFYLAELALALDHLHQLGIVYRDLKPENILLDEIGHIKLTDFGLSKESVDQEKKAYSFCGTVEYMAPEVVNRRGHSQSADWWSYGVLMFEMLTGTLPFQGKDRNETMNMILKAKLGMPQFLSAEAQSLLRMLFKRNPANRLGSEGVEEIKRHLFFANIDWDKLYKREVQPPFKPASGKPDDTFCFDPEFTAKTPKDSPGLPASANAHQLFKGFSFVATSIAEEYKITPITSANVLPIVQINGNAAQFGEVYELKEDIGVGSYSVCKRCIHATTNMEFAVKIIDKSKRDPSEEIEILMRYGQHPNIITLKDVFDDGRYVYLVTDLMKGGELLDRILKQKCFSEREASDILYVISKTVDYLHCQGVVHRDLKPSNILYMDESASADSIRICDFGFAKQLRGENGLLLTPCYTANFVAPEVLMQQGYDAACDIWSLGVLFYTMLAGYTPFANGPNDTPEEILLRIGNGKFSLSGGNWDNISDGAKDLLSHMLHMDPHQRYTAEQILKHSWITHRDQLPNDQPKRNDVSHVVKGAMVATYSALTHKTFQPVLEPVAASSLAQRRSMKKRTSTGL

`CCn1c(-c2nonc2N)nc2cnc(Oc3cccc(NC(=O)c4ccc(OCCN5CCOCC5)cc4)c3)cc21` was tested, and the inhibition [1] was 13.8%, the inhibition [2] was 7.56% and the inhibition [3] was 34.7%. For the same molecule, the inhibition [4] was 15.7%, the inhibition [5] was 58.5% and the inhibition [6] was 36.3%. For the same molecule, the inhibition [7] was 74.3%, the inhibition [8] was 2.28% and the inhibition [9] was 2.06%. For the same molecule, the inhibition [10] was 2.76%, the inhibition [11] was 3.43% and the inhibition [12] was 5.2%. For the same molecule, the inhibition [13] was 26.9%, the inhibition [14] was 1.86% and the inhibition [15] was 0.26%. The inhibition [16] was 1.64%, the inhibition [17] was 2.71% and the inhibition [18] was -0.02%. The inhibition [19] was 2.35% and the inhibition [20] was 1.46%.

`Cc1ccc(NC(=O)c2ccnc(N3CCCC3)c2)cc1-c1ccc(C(=O)NCC2CC2)cc1` showed an inhibition [1] of 4.24%, an inhibition [2] of 5.73% and an inhibition [3] of 4.14%. It also gave an inhibition [4] of 2.67%, an inhibition [5] of 6.84% and an inhibition [6] of 1.32%. It also gave an inhibition [7] of 1.99%, an inhibition [8] of 6.18% and an inhibition [9] of 7.1%. It also gave an inhibition [10] of 6.89%, an inhibition [11] of 8.93% and an inhibition [12] of 5.1%. The inhibition [14] was 3.85%, the inhibition [15] was 3.6% and the inhibition [16] was 2.81%. For the same molecule, the inhibition [17] was 4.83%, the inhibition [18] was 0.91% and the inhibition [19] was 2.39%. It also gave an inhibition [20] of 4.45%.

For `Nc1ncnc2occ(-c3ccc(NC(=O)Nc4cccc(C(F)(F)F)c4)cc3)c12`, the inhibition [1] was 9.85%, the inhibition [2] was 4.14% and the inhibition [3] was 3.96%. It also gave an inhibition [4] of 3.57%, an inhibition [5] of 4.73% and an inhibition [6] of 6.15%. For the same molecule, the inhibition [7] was 2.94%, the inhibition [8] was 1.82% and the inhibition [9] was 5.16%. For the same molecule, the inhibition [10] was 2.97%, the inhibition [11] was 5.34% and the inhibition [12] was 1.07%. It also gave an inhibition [13] of 8.04%, an inhibition [14] of 0.85% and an inhibition [15] of 10.2%. For the same molecule, the inhibition [16] was 5.5%, the inhibition [17] was 9.75% and the inhibition [18] was 0.29%. The inhibition [19] was 7.97% and the inhibition [20] was 2.71%.
